The values that follow come from ChEMBL document CHEMBL2218924, “A broad activity screen in support of a chemogenomic map for kinase signalling research and drug discovery” (Biochem J, 2013).

Test [1] deals with T1, Serine/threonine-protein kinase 17A (Homo sapiens) (UniProt Q9UEE5).
T1 sequence (whole entry): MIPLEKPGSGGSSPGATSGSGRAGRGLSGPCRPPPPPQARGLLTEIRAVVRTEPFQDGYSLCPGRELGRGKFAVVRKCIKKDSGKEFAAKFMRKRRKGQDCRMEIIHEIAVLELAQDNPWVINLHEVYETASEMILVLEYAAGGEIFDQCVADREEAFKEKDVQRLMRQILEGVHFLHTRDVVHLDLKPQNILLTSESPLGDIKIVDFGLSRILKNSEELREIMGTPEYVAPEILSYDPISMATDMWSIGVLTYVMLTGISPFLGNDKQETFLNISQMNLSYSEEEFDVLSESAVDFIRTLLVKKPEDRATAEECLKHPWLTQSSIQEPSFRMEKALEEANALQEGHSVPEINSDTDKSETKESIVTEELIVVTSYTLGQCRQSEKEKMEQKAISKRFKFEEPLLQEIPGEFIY
Conditions: at 10 µM.

Test [2] deals with T2, Dual specificity tyrosine-phosphorylation-regulated kinase 2 (Homo sapiens) (UniProt Q92630).
T2 sequence (whole entry): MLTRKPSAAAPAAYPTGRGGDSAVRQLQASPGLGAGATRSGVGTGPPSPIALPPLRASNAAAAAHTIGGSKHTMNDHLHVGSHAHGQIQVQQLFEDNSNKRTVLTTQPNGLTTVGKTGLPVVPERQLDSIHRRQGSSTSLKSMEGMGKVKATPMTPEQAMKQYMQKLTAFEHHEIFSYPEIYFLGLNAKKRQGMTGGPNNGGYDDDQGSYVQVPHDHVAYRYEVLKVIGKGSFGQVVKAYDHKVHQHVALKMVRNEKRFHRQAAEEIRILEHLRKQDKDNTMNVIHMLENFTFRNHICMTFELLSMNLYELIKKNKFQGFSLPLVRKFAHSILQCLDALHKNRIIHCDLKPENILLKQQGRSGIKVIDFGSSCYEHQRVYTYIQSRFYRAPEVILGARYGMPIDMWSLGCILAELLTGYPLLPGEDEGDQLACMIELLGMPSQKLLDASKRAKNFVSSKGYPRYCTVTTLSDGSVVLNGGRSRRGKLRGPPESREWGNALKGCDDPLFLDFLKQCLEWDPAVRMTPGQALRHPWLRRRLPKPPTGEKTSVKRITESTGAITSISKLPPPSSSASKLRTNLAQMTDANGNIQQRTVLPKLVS
Particulars: at 1 µM.

The target in test [3] is T2, Dual specificity tyrosine-phosphorylation-regulated kinase 2 (Homo sapiens). Conditions: at 10 µM.
For test [4], the target named is Epidermal growth factor receptor (Homo sapiens) (UniProt P00533). Particulars: at 1 µM.
The target in test [5] is T3, Ephrin type-A receptor 1 (Homo sapiens) (UniProt P21709).
T3 sequence (whole entry): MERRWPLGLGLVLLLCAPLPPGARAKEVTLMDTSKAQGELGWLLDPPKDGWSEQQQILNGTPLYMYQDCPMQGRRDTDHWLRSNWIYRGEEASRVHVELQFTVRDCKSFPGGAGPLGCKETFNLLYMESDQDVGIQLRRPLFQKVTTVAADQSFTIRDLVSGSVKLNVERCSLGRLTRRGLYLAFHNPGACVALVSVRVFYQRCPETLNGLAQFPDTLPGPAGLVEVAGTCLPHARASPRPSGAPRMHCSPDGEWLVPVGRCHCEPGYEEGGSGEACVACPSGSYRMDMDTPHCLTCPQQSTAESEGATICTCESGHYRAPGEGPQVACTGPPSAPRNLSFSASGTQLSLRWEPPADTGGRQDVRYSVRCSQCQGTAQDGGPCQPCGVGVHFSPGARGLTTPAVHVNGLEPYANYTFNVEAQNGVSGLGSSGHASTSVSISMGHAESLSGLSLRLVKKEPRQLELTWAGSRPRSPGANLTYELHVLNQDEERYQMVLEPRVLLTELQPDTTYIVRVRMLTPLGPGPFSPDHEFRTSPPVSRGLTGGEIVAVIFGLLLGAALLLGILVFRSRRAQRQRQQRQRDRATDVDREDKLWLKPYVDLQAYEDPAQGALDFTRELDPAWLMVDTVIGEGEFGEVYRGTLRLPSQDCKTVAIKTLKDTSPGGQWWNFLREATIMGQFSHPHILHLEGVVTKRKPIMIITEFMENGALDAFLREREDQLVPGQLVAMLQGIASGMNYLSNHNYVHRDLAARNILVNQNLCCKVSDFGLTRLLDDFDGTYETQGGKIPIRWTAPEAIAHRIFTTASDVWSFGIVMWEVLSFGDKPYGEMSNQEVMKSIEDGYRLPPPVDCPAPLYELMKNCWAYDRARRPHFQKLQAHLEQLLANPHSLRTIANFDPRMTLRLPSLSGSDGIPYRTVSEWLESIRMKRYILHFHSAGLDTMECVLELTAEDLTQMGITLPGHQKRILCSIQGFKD
Particulars: at 1 µM.

Test [6] deals with T3, Ephrin type-A receptor 1 (Homo sapiens). Conditions: at 10 µM.
In test [7] the target is Ephrin type-A receptor 2 (Homo sapiens) (UniProt P29317). Conditions: at 1 µM.
For test [8] the target is unchanged. Particulars: at 10 µM.
The target of test [9] is T4, Ephrin type-A receptor 3 (Homo sapiens) (UniProt P29320).
T4 sequence (whole entry): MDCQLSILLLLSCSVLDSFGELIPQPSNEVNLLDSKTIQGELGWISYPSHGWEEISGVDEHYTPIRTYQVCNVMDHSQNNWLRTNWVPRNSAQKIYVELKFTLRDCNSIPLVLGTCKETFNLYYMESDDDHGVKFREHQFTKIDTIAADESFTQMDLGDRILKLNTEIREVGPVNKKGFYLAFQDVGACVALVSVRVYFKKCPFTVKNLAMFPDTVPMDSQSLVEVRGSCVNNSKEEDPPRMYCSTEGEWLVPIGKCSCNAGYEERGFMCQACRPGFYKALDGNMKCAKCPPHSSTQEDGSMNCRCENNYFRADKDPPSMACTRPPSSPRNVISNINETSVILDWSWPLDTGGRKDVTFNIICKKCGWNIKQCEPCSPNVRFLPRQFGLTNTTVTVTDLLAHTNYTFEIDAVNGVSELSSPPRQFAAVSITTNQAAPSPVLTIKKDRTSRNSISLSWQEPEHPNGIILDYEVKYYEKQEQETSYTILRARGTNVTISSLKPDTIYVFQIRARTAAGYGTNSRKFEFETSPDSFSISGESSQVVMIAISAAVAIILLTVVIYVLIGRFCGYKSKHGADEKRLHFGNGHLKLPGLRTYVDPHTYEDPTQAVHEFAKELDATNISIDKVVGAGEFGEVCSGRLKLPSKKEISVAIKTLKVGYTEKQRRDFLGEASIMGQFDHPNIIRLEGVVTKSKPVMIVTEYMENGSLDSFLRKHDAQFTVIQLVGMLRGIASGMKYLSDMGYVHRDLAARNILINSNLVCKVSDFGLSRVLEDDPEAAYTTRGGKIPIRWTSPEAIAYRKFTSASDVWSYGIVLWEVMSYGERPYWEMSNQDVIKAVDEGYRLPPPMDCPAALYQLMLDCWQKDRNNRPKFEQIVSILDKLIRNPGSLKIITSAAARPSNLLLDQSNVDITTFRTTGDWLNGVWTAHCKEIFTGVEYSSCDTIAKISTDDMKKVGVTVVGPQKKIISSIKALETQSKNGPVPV
Conditions: at 1 µM.

Test [10] has as its target T4, Ephrin type-A receptor 3 (Homo sapiens). Conditions: at 10 µM.
The target of test [11] is Ephrin type-A receptor 4 (Homo sapiens) (UniProt P54764). Conditions: at 1 µM.
The target is the same in test [12]. Conditions: at 10 µM.
Test [13] deals with Ephrin type-A receptor 5 (Homo sapiens) (UniProt P54756). Conditions: at 1 µM.
Test [14] shares this target. Conditions: at 10 µM.
Test [15] has as its target Ephrin type-A receptor 7 (Homo sapiens) (UniProt Q15375). Conditions: at 1 µM.
For test [16] the target is unchanged. Conditions: at 10 µM.
In test [17] the target is T5, Ephrin type-A receptor 8 (Homo sapiens) (UniProt P29322).
T5 sequence (whole entry): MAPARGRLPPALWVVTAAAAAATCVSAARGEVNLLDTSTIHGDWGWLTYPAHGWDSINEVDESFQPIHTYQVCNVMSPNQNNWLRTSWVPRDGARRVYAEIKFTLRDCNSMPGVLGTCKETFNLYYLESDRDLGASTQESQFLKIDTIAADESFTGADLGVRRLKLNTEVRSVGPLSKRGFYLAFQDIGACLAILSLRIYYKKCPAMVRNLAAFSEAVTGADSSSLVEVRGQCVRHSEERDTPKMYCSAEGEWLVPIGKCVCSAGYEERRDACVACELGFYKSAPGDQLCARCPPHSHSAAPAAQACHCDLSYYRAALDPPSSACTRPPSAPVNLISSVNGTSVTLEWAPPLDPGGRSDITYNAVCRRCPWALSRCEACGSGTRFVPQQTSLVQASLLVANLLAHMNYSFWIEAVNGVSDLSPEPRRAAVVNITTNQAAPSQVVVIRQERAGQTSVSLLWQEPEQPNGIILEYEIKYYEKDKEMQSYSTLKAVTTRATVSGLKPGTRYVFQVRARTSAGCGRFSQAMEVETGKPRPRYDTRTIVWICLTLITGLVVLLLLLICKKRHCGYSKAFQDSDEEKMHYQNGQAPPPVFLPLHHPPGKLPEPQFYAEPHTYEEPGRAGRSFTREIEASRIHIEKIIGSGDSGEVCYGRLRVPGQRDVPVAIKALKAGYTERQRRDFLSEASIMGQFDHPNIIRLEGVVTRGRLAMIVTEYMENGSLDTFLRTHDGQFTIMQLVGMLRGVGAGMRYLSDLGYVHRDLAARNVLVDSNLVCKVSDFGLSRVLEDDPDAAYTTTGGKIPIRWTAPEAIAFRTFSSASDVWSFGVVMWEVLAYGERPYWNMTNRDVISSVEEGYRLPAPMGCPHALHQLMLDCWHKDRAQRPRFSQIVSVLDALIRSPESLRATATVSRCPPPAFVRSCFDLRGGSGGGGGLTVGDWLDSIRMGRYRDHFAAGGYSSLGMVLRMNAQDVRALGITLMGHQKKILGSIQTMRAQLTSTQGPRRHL
Particulars: at 1 µM.

Test [18] addresses T5, Ephrin type-A receptor 8 (Homo sapiens). Particulars: at 10 µM.
In test [19] the target is T6, Ephrin type-B receptor 1 (Homo sapiens) (UniProt P54762).
T6 sequence (whole entry): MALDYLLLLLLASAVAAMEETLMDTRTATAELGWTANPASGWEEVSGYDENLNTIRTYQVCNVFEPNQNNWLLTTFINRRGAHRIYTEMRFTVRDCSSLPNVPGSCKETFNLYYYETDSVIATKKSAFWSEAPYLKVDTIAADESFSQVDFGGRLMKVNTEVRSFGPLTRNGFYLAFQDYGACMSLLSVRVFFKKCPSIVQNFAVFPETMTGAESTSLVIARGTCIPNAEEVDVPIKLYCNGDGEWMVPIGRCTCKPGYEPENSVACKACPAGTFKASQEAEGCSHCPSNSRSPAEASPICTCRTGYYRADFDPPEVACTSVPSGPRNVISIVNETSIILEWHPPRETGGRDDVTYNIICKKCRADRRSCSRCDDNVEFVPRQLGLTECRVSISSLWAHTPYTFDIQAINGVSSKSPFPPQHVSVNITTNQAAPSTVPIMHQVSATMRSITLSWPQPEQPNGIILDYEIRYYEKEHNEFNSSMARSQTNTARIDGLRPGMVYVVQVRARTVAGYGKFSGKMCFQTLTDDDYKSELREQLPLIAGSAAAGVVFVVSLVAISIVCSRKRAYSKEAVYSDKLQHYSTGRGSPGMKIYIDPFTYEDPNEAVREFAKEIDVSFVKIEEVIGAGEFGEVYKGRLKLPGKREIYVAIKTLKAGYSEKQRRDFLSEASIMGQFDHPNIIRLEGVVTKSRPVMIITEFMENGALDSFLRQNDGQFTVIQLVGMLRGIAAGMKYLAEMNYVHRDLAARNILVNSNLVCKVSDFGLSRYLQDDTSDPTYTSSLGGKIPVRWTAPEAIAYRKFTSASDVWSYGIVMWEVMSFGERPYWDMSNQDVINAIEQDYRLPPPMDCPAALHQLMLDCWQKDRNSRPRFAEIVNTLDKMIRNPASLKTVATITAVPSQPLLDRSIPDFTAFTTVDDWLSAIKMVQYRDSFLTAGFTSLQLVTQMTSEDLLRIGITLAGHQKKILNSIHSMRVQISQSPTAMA
Particulars: at 1 µM.

Sequence of Ephrin type-A receptor 7 (Homo sapiens) (Q15375 28-998 limits assumed): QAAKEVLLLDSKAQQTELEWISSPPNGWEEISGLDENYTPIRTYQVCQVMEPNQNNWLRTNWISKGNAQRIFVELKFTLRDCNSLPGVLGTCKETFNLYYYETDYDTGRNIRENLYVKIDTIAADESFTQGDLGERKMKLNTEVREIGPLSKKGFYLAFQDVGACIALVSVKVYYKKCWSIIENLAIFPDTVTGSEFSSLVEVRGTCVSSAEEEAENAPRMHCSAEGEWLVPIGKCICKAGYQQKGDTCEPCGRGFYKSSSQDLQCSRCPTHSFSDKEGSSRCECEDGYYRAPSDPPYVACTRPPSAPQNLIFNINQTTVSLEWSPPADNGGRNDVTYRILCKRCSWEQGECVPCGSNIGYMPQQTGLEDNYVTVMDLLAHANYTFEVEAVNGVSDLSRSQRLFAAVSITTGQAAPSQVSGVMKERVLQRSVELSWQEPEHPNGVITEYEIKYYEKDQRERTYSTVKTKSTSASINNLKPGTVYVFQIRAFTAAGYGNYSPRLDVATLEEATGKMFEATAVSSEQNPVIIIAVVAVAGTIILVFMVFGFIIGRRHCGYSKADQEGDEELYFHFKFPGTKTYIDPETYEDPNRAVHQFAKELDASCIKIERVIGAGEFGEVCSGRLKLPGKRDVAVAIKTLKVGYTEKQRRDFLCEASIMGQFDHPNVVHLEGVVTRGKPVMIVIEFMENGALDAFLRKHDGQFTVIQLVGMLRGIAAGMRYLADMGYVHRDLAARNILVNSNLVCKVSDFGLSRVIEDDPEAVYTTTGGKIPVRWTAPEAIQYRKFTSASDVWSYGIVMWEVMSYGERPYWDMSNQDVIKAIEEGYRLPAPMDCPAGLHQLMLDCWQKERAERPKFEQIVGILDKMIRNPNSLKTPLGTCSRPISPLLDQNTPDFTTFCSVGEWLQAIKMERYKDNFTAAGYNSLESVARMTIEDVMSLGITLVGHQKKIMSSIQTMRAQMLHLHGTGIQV
Sequence of Ephrin type-A receptor 2 (Homo sapiens) (P29317 whole entry): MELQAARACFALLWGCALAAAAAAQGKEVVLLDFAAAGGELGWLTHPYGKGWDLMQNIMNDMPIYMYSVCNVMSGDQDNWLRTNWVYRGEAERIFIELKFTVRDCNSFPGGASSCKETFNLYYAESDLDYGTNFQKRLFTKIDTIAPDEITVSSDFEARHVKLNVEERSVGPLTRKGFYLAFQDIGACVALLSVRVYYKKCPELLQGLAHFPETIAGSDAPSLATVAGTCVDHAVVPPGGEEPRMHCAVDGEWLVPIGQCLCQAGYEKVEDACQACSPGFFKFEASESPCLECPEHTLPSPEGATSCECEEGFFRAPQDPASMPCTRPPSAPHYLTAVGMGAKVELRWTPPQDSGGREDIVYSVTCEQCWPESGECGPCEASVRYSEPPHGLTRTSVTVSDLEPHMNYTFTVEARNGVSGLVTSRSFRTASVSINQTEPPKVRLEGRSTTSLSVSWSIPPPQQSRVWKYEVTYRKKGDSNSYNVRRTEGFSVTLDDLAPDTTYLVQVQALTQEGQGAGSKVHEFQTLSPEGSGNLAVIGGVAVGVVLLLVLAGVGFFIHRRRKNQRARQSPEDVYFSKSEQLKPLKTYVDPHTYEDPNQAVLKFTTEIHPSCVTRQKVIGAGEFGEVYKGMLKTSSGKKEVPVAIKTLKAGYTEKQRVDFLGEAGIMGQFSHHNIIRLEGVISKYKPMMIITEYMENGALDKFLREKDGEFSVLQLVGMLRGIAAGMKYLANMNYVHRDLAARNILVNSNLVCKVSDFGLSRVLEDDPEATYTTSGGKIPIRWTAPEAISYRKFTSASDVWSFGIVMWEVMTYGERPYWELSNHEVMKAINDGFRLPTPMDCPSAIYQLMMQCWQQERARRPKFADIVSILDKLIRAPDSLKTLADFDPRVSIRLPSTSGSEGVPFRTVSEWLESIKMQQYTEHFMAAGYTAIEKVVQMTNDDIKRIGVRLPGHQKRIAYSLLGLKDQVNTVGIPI
Sequence of Ephrin type-A receptor 5 (Homo sapiens) (P54756 whole entry): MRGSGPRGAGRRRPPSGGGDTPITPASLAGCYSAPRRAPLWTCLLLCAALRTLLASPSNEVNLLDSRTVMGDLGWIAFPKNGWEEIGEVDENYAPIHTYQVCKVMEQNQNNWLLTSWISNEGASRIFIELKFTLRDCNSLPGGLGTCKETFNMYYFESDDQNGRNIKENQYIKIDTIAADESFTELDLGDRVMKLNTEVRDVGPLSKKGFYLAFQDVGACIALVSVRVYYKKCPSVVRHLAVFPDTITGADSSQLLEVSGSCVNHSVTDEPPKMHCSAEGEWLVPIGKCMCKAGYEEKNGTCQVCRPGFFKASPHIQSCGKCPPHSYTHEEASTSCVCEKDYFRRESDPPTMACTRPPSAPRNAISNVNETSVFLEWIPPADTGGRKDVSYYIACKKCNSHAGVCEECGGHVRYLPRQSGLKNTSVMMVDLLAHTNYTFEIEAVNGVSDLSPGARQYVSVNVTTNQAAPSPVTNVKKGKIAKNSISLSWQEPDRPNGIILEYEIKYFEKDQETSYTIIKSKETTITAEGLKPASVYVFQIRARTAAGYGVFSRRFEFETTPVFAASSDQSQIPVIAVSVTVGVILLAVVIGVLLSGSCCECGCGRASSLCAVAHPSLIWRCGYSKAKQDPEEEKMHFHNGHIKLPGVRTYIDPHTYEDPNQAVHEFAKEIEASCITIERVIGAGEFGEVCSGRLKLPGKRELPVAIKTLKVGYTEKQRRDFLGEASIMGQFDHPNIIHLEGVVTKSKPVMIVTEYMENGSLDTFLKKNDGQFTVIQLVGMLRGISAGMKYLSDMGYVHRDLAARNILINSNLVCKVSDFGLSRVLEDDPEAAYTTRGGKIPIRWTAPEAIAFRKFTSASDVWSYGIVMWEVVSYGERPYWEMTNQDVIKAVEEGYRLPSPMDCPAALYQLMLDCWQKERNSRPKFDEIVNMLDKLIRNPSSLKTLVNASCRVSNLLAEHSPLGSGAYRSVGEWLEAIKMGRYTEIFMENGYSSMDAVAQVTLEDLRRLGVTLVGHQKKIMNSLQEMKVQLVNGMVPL
Sequence of Ephrin type-A receptor 4 (Homo sapiens) (P54764 whole entry): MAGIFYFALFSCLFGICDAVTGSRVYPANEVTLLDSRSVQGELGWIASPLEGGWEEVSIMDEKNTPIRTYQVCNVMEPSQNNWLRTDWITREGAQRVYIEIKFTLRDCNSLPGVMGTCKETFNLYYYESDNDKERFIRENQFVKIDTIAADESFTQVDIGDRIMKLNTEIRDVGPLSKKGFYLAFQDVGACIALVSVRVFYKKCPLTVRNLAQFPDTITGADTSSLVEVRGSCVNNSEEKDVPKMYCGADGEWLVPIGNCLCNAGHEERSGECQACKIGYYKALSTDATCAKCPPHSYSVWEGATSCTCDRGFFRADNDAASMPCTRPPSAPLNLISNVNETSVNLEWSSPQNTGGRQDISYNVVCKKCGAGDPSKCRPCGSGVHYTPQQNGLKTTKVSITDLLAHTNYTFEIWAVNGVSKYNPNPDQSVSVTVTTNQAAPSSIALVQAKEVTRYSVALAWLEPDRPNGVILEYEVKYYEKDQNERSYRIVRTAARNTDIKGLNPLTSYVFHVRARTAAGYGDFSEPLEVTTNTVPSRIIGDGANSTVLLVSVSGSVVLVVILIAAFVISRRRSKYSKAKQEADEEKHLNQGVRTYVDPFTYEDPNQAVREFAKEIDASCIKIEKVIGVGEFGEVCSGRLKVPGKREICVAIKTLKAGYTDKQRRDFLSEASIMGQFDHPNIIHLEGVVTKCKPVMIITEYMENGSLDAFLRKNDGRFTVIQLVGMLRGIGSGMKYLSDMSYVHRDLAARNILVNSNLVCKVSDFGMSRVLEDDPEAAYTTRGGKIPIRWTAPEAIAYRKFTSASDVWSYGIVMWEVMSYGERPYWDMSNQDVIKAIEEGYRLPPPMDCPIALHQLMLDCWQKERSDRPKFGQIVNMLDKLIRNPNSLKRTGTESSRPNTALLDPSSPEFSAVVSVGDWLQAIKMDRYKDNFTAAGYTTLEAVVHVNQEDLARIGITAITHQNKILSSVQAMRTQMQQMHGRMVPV

Turning to `CO[C@@H]1[C@H](N(C)C(=O)c2ccccc2)C[C@H]2O[C@]1(C)n1c3ccccc3c3c4c(c5c6ccccc6n2c5c31)C(=O)NC4`, the residual activity stood at 9% in test [1]; 90% in test [2]; 88% in test [3]; 101% in test [4]; 87% in test [5]; 81% in test [6]. The residual activity in test [7] stood at 97%; in test [8], 95%; in test [9], 97%; in [10], 99%; in [11], 103%; in test [12] it was 90%. For the same compound, the residual activity in test [13] worked out at 97%; in [14] it was 86%; in test [15] it was 94%; in test [16], 70%; in test [17], 94%; in [18] it was 97%.

Consider `Cc1nc(-c2ccccc2)c(-c2ccncc2)o1`, for which the residual activity in test [1] was determined as 77%; in test [2], 99%; in [3], 87%; in test [5], 103%; in test [6], 81%; in [7] it was 93%. The residual activity is 59% in test [8]; 92% in [9]; 77% in test [10]; 109% in [11]; 102% in test [12]; 35% in test [13]. Besides, the residual activity in test [14] worked out at 29%; in test [15], 94%; in [16] it was 89%; in test [17], 65%; in test [18], 54%; in test [19], 63%.

`Cn1cnc2cc3c(Nc4cccc(Br)c4)ncnc3cc21`: the residual activity is 28% in [1]; 98% in test [2]; 79% in test [3]; 60% in [5]; 49% in test [6]; 89% in [7]. In addition, the residual activity in test [8] came out at 62%; in test [9] it was 90%; in [10], 30%; in [11], 106%; in test [12] it was 88%; in test [13], 82%. The residual activity was found to be 40% in test [14]; 77% in test [15]; 39% in [16]; 86% in test [17]; 63% in [18]; 70% in [19].

For orientation: residual activity means the signal under treatment as a percentage of the control signal.
